An excerpt weighted towards active compounds, which were near 3.4% of everything screened.
PAFAH1B2 FP inh = PAFAH1B2 enzyme inhibitors, primary screen, biochemical, fluorescence polarization, human; inhibition, % at 3.39 µM; recombinant PAFAH1B2, FP-rhodamine activity probe; 340,000 tested, 1.2% active; AID 492953, 2010; Platelet-activating factor acetylhydrolase IB subunit alpha2 (Homo sapiens), P68402;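 active = inhibition above the mean of all tested compounds plus 3 SD, cut at about 24% in these data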
pPAFAH inh = pPAFAH enzyme inhibitors, primary screen, biochemical, fluorescence polarization, human | Platelet-activating factor acetylhydrolase (Homo sapiens), Q13093 | recombinant pPAFAH, FP-rhodamine probe fluorescence polarization | inhibition, % at 3.39 µM | 330,000 tested, 1.5% active | AID 463082, 2010;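 active = inhibition above the mean inhibition across the screen plus 3 SD, cut at about 25% in these data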;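 also: inhibitors block binding of the rhodamine activity-based probe so polarization drops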
PP1 inh = PP1-alpha phosphatase inhibitors, primary screen, counter-screen for PP5 inhibitor project, biochemical, fluorescence, OMFP substrate, single point. Serine/threonine-protein phosphatase PP1-alpha catalytic subunit (Homo sapiens), P62136. purified PP1alpha. inhibition, % at 6.7 µM. 320,000 tested, 0.9% active. AID 2235, 2010;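 active = inhibition above the mean inhibition of all tested compounds plus 3 SD, computed separately for each screening campaign, cut at about 15% in these data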
Target sequence (P62136 whole entry, looked up): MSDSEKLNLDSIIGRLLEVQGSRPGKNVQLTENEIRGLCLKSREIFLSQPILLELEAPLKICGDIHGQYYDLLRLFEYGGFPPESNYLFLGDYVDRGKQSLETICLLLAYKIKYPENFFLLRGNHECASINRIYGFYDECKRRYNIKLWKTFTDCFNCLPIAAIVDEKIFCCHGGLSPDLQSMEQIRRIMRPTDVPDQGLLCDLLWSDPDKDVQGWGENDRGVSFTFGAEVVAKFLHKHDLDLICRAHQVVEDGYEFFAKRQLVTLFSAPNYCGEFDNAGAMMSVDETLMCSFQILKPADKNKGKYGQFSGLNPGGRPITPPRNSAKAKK
PAFAH1B3 FP inh = PAFAH1B3 enzyme inhibitors, primary screen, biochemical, fluorescence polarization, human | Platelet-activating factor acetylhydrolase IB subunit alpha1 (Homo sapiens), Q15102 | recombinant PAFAH1B3, FP-rhodamine probe | inhibition, % at 3.39 µM | 340,000 tested, 0.28% active | AID 492972, 2010;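 active = inhibition above the screen-wide average of all tested compounds plus 3 SD, cut at about 25% in these data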
Target sequence (Q15102 whole entry, looked up): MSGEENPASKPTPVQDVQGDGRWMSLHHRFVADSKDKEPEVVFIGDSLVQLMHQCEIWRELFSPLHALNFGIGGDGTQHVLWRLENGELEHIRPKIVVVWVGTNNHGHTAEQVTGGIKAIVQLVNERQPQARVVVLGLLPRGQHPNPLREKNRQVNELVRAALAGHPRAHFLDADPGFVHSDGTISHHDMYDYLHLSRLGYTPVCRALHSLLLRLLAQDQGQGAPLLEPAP
PP5 inh = PP5 phosphatase inhibitors, primary screen, biochemical, fluorescence; Serine/threonine-protein phosphatase 5 (Homo sapiens), P53041; purified PP5c, OMFP substrate fluorescence; inhibition, % at 6.7 µM; 320,000 tested, 0.18% active;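 active = inhibition above the campaign's mean inhibition across all tested compounds plus 3 SD, cut at about 9.5% in these data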
PAFAH2 inh = PAFAH2 enzyme inhibitors, primary screen, biochemical, fluorescence polarization, human; 340,000 tested, 0.99% active; recombinant PAFAH2, FP-rhodamine activity probe; Platelet-activating factor acetylhydrolase 2, cytoplasmic (Homo sapiens), Q99487; inhibition, % at 3.39 µM; AID 492956, 2010;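 active = inhibition above the mean over all tested compounds plus 3 SD, cut at about 30% in these data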;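 also: inhibitors block probe labeling of enzyme so polarization drops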
PAFAH2 FP conf = PAFAH2 enzyme inhibitors, confirmation, biochemical, fluorescence polarization, human | shares compounds with PAFAH2 inh | recombinant PAFAH2, FP-rhodamine activity probe | inhibition, % at 3.39 µM | 2,300 tested, 65% active | AID 493030, 2011;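 active = mean inhibition over three repeats above a set limit taken from the earlier primary screen, cut at about 30% in these data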;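 also: inhibitor blocks binding of rhodamine activity probe so polarization falls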
Each line names hits and unclear results; the compound was inactive in the other large screens (follow-up assays come after a bar, where shown).

O=C(COC(=O)c1n[nH]c2ccccc12)Nc1ccc(Cl)cc1[N+](=O)[O-]	PAFAH2 inh 73 | PAFAH2 FP conf 64
CC(NC(=O)c1ccc(N(C)C)cc1)C1CC2CCC1C2 (stereo unspecified)	PAFAH2 inh 46 (no result: pPAFAH inh, PP1 inh, PP5 inh) | PAFAH2 FP conf 33
CC1(C)CC(=O)c2cnc(N3CCc4ccccc43)nc2C1	none
O=C(COC(=O)/C=C/c1cccc(F)c1)Nc1ccc(Cl)cn1	none
C/C(CC(=O)Nc1ccc(N(C)C)cc1)=N\NC(=O)Cc1csc(N)n1	PAFAH2 inh 49 | PAFAH2 FP conf inactive
CSCCC(NC(=O)c1ccco1)C(=O)NCC(C)(C)N1CCOCC1 (stereo unspecified)	none
COc1ccc(-n2nc(N)c3c(=O)oc(N(C)C)nc32)cc1	PAFAH2 inh 54 | PAFAH2 FP conf 45
COc1cccc(/C=C2\SC(=S)N(NS(=O)(=O)c3ccc(C)cc3)C2=O)c1OC	PAFAH2 inh 33 | PAFAH2 FP conf inactive
O=C(COC(=O)c1ccco1)Nc1ccc2[nH]c(=O)[nH]c2c1	none
Cc1nc(C)c(C(=O)OCC(=O)NCc2ccccc2Cl)s1	PAFAH2 inh 70 (no result: PP1 inh, PP5 inh) | PAFAH2 FP conf 63
CN(Cc1c(F)cccc1Cl)C(=O)c1cnc2ccccc2n1	none
COc1ccc(/C=N/Nc2ccc(C(=O)O)cc2)cc1Br	none
CCOc1ccc(C(=O)OCC(=O)NC2CCCCCCC2)cc1	PAFAH2 inh 93 | PAFAH2 FP conf 86
Cc1ccc2c(c1)-c1cc(C)ccc1C2=O	none (no result: pPAFAH inh, PP1 inh, PP5 inh)
CC(=O)c1c(C)[nH]c(C(=O)N(C)C(c2ccccc2)c2ccccc2)c1C	none
Cc1nc(N2CCCCC2)sc1C(=O)c1cccc([N+](=O)[O-])c1	none
N#Cc1c(-c2ccccc2)nc(SCC(=O)Nc2ccccc2)[nH]c1=O	none
Cc1nn(-c2ccccc2)c(C)c1/C=C/C(=O)OCC(=O)Nc1ncc(C(F)(F)F)cc1Cl	PAFAH2 inh 45 | PAFAH2 FP conf 35
O=C(COC(=O)c1c(F)cccc1Cl)NC1CCCCC1	PAFAH2 inh 65.7 (no result: pPAFAH inh, PP1 inh, PP5 inh) | PAFAH2 FP conf 48.2
O=S(=O)(c1cccc(Br)c1)N1CCN(C(=S)NCC2CCCO2)CC1 (stereo unspecified)	none
O=S(=O)(c1ccc2c(c1)CCCN2)N1CCCC2CCCCC21 (stereo unspecified)	PAFAH2 inh 31 | PAFAH2 FP conf inactive
CC(C)NC(=S)N/N=C/c1cc(Br)ccc1O	PAFAH2 inh 32 | PAFAH2 FP conf 32
Cc1cccc(NC(=O)COC(=O)c2n[nH]c3ccccc23)c1C	PAFAH2 inh 59 | PAFAH2 FP conf 46
CC(C)CN(C(=O)COC(=O)Cc1c[nH]c2ccccc12)c1c(N)n(Cc2ccccc2)c(=O)[nH]c1=O	none
O=C(COC(=O)c1nc(Cl)ccc1Cl)Nc1ccccc1OC(F)F	none
CCCc1cc(=O)n2[nH]c(Cc3ccccc3)nc2n1	PAFAH2 inh 31.1 | PAFAH2 FP conf inactive
Cc1cccc(S(=O)(=O)Nc2cccc3c2C(=O)c2ccccc2-3)c1	none
Cc1cccc(NC(=O)COC(=O)c2cccs2)c1C	PAFAH2 inh 68 | PAFAH2 FP conf 56
O=C(CCC(NC(=O)OCc1ccccc1)C(=O)OCC(=O)N1CCCCC1)OCC(=O)N1CCCCC1 (stereo unspecified)	PAFAH2 inh 53 | PAFAH2 FP conf 48
O=C(COC(=O)c1ccco1)Nc1ccc([N+](=O)[O-])cc1Cl	PAFAH2 inh 41 | PAFAH2 FP conf inactive
O=C(COC(=O)CC(c1ccccc1)c1ccccc1)Nc1cccc(F)c1	PAFAH2 inh 77 | PAFAH2 FP conf 69
O=C(CNC(=O)c1ccc2ccccc2c1)NCc1ccccc1F	none
COc1ccc(C2NCCc3c2[nH]c2ccccc32)cc1CN1CCc2cc(OC)c(OC)cc2C1C (stereo unspecified)	none (no result: pPAFAH inh, PP1 inh, PP5 inh)
NC(=O)Nc1ccc(C(=O)OCC(=O)Nc2ccc(Cl)cn2)cc1	PAFAH2 inh 82.4 | PAFAH2 FP conf 71.8
O=c1c2c(nc3c(-c4cccc5ccccc45)c[nH]n13)CCC2	PP1 inh 17, PAFAH2 inh 68 | PAFAH2 FP conf 69
CCCOc1ccccc1/C=C(\C#N)C(=O)Nc1cccnc1	PAFAH2 inh 40 | PAFAH2 FP conf inactive
CCOc1cc(C(=O)OCc2ccc(OC)cc2)ccc1OCC(=O)N1CCOCC1	none
COC(=O)[C@@H](Cc1ccccc1)NC(=O)[C@H]1CCC(=O)N1C(=O)OCc1ccccc1	PAFAH2 inh 41 | PAFAH2 FP conf inactive
CCOC(=O)C1=C(CC)Nc2ccccc2N=C1NC(=O)c1ccc(OC)c(S(=O)(=O)N2CCOCC2)c1	none (no result: pPAFAH inh, PP1 inh, PP5 inh)
Cc1ccc(-n2c(SCC(=O)N/N=C/c3c(C)nn(-c4ccccc4)c3C)nc3ccccc3c2=O)cc1	none
O=C(CNC(=O)c1ccccc1F)OCCOc1cccc(Cl)c1	none
Cc1nn(C2CCS(=O)(=O)C2)c(Cl)c1/C=C/C(=O)OCC(=O)Nc1ccccc1OC(F)F (stereo unspecified)	PAFAH2 inh 50 | PAFAH2 FP conf 43
O=C(COc1ccc(Cl)cc1)Nc1nnc(-c2ccc3c(c2)CCCC3)o1	none
CC(C)Oc1ccc(C(=O)OCC(=O)c2ccc[nH]2)cc1	PAFAH2 inh 54 (no result: PP1 inh, PP5 inh) | PAFAH2 FP conf 36
Cc1ccc(C(=O)NCC(=O)OCC(=O)NC2CCCC(C)C2C)s1 (stereo unspecified)	PAFAH2 inh 48 | PAFAH2 FP conf 31
Cc1cccc2cc(CN(Cc3cccnc3)C(=O)c3cccs3)c3nnnn3c12	none (no result: PAFAH1B2 FP inh, PAFAH1B3 FP inh, PAFAH2 inh)
Cc1cc(C)c(NC(=O)COC(=O)C23CC4CC(CC(O)(C4)C2)C3)c(Cl)c1	PAFAH2 inh 47.4 (no result: PP1 inh, PP5 inh) | PAFAH2 FP conf 34.2
COc1cc(/C=N/n2cnnc2)ccc1OCCOc1ccccc1	none
NC(=O)C1CCCN(C(=O)c2cccc(NC(=O)c3cccs3)c2)C1 (stereo unspecified)	none (no result: pPAFAH inh, PP1 inh, PP5 inh)
CCOc1ccc(NC(=O)CN(C)C(=O)c2cccc(S(=O)(=O)N3CCN(C)CC3)c2)cc1OCC	none (no result: pPAFAH inh, PP1 inh, PP5 inh)
COc1ccc(S(=O)(=O)N2CCOCC2)cc1NC(=O)COC(=O)c1ccc([N+](=O)[O-])s1	PAFAH2 inh 40 (no result: PP1 inh, PP5 inh) | PAFAH2 FP conf 40
O=c1oc2ccccc2c(Nc2ccc3ccccc3c2)c1[N+](=O)[O-]	PAFAH2 inh 34 | PAFAH2 FP conf inactive
O=C1OCCC1Sc1nnc(-c2ccc3c(c2)OCO3)o1 (stereo unspecified)	none
